Measles CPE: compounds protecting cells from measles virus cytopathic effect, primary screen, measles RdRp inhibitor project, single point, MLSMR library, absorbance | Measles virus-infected cells, CPE protection | protection (pct of control), % at 4 µM | actives 1.5% (n = 140,000) | AID 841, 2007; in the data active = protection mostly above about 24%, no sharp cut-off; inactive = mostly below about 26%
CYP2C9 inh: blockers of cytochrome P450 2C9 activity – biochemical, luminescence, ADME assay, primary screen; P11712; CYP2C9 Supersomes, luciferin-H conversion; inhibition, % at 5 µM; actives 20% (n = 96,000);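 active = blocking of liver enzyme CYP2C9 beyond about 50% at 5 µM, limit read from the data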
CYP2C9 activ: human CYP2C9 activators, primary screen, biochemical, luminescence; actives 1.4% (n = 96,000); recombinant CYP2C9, luciferin-H conversion; hits give high values; factor 1 = untreated enzyme, 0 = blocked; Cytochrome P450 2C9 (Homo sapiens), P11712; AID 1024, 2008; activation factor at 5 µM;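 active = activation factor of 2 or more for CYP2C9 at a 5 µM dose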;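 note: 0 = sulfaphenazole-blocked wells and 1 = vehicle-only wells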
CYP2C19 inh: blockers of cytochrome P450 2C19 activity – biochemical, luminescence, ADME assay, primary screen | actives 21% (n = 96,000) | inhibition, % at 5 µM | CYP2C19 Supersomes, luciferin-H EGE luminescence, 30 min;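 active = CYP2C19 inhibition above a set limit at 5 µM in the primary screen, cut at about 50% in these data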;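 note: plate controls were negative control wells for no effect and 2.5 mM tranylcypromine positive control for full effect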
Target sequence (P33261 whole entry, looked up): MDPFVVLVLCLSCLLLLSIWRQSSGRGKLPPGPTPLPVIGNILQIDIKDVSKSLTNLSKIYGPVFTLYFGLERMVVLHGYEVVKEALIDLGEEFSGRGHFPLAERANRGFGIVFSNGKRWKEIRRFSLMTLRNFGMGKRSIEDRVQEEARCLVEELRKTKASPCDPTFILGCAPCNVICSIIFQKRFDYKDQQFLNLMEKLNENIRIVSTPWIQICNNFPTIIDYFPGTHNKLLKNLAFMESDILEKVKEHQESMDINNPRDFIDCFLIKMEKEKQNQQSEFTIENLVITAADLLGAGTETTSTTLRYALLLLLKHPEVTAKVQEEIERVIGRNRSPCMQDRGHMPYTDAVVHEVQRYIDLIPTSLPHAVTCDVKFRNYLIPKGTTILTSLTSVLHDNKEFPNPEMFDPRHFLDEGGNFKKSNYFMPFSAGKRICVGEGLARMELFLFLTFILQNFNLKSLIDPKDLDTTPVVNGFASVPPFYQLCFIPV
CYP2C19 activ: human CYP2C19 activators, primary screen, biochemical, luminescence. Cytochrome P450 2C19 (Homo sapiens), P33261. 96,000 tested, under 10 active. AID 1025, 2008. activation factor at 5 µM. recombinant CYP2C19, luciferin-H EGE luminescence; hits give high values; 0 = fully inhibited enzyme, 1 = untreated enzyme;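 active = activation factor of at least 2 at 5 µM in the primary screen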;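 note: 0 = wells with 2.5 mM tranylcypromine and 1 = vehicle-only wells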
Active calls of the source: *. Compounds with a hit are over-represented: about 22% of the library has one in this group of screens.

Cc1cc(C)nc(SCC(=O)Nc2ccc(S(=O)(=O)Nc3nccs3)cc2)n1 was read as Measles CPE 25, CYP2C9 inh 17, CYP2C9 activ 0.8, CYP2C19 inh -11 and CYP2C19 activ 1.1.
Screening COc1ccc(CCNC(=O)CN(c2ccccc2OC)S(C)(=O)=O)cc1 returned Measles CPE 21, CYP2C9 inh 97*, CYP2C9 activ 0, CYP2C19 inh 93* and CYP2C19 activ 0.1.
`O=C(C[n+]1cccc2ccccc21)c1ccccc1` gave Measles CPE 11.
N/C(=N\O)c1ccc(NC(=O)c2cccs2)cc1 was read as Measles CPE 15, CYP2C9 inh -2, CYP2C9 activ 1, CYP2C19 inh 17 and CYP2C19 activ 0.8.
`CCOC(=O)CSc1nc(N)c(C(=O)Nc2ccc(N(C)C)cc2)s1` gave Measles CPE 19, CYP2C9 inh 47, CYP2C9 activ 0.5, CYP2C19 inh 65* and CYP2C19 activ 0.3.
Screening O=c1nc2c(O)cccn2c2c1c(=O)[nH]c1ccccc12 returned Measles CPE 17.
For NC(=O)C1CCCN(S(=O)(=O)c2ccc(Br)cc2)C1 (stereo not drawn) the results were Measles CPE 11, CYP2C9 inh -46, CYP2C9 activ 1.5, CYP2C19 inh 59* and CYP2C19 activ 0.4.
Screening Cc1noc(C)c1C(=O)NCCC1=CCCCC1 returned Measles CPE 9, CYP2C9 inh 31, CYP2C9 activ 0.7, CYP2C19 inh 46 and CYP2C19 activ 0.5.
`COC(=O)c1[nH]c2ccccc2c1NC(=O)CCN1CCSCC1` gave Measles CPE 5, CYP2C9 inh 3, CYP2C9 activ 1, CYP2C19 inh 8 and CYP2C19 activ 0.9.
For COC(=O)CSc1nc2sc3c(c2c(=O)n1C1CCCCC1)CCN(C)C3 the results were Measles CPE 5, CYP2C9 inh 52*, CYP2C9 activ 0.5, CYP2C19 inh 78* and CYP2C19 activ 0.2.
Screening O=C(NC1CCCCCC1)C1CCN(c2nc3ccccc3o2)CC1 returned Measles CPE 32*, CYP2C9 inh 32, CYP2C9 activ 0.7, CYP2C19 inh 20 and CYP2C19 activ 0.8.
`N#CCCN(Cc1cccnc1)S(=O)(=O)c1ccc(S(=O)(=O)NC2CCCCC2)cc1` gave Measles CPE 1, CYP2C9 inh 40, CYP2C9 activ 0.6, CYP2C19 inh 59* and CYP2C19 activ 0.4.
For CCCc1c(C)c2c(C)[nH]nc2oc1=O the results were Measles CPE 4, CYP2C9 inh -75, CYP2C9 activ 1.8, CYP2C19 inh 62* and CYP2C19 activ 0.4.
CN(C)c1nc(OCCNC(=O)COc2ccc(Cl)cc2Cl)nc(N2CCOCC2)n1 was read as Measles CPE 12, CYP2C9 inh 82*, CYP2C9 activ 0.2, CYP2C19 inh 50 and CYP2C19 activ 0.5.
`Cc1ccc(Nc2nnc(C(C)(C)C)c(=O)n2N)cc1` gave Measles CPE 12.
Screening CCc1nc(NCC2CCCO2)c2oc3ccccc3c2n1 (stereo not drawn) returned Measles CPE 15, CYP2C9 inh 46, CYP2C9 activ 0.5, CYP2C19 inh 48 and CYP2C19 activ 0.5.
For N#Cc1cc2c(=O)n3ccccc3nc2n(CCCn2ccnc2)c1=N the results were Measles CPE 18, CYP2C9 inh 78*, CYP2C9 activ 0.2, CYP2C19 inh 71* and CYP2C19 activ 0.3.
COc1ccc(C2C(CC(=O)O)=C(O)C(=O)N2c2ccccc2)cc1 (stereo not drawn) was read as Measles CPE 3, CYP2C9 inh 10, CYP2C9 activ 0.9, CYP2C19 inh 1 and CYP2C19 activ 1.
Screening O=C1c2ccccc2NC(c2ccc(O)cc2)N1Cc1ccco1 (stereo not drawn) returned Measles CPE 3, CYP2C9 inh 60*, CYP2C9 activ 0.4, CYP2C19 inh 20 and CYP2C19 activ 0.8.
`Cc1ccc(C(=O)N/C(=C\c2ccc(F)cc2)C(=O)NCc2ccncc2)cc1` gave Measles CPE 14.
Cc1ccc(-n2c(Cc3cccn3C)nnc2SCC(=O)N2CCN(c3ccccc3)CC2)cc1 was read as Measles CPE 5, CYP2C9 inh 30, CYP2C9 activ 0.7, CYP2C19 inh 25 and CYP2C19 activ 0.8.
